# Screening results: PubChem, National Center for Advancing Translational Sciences (NCATS)
# KB-V1 cytotox = kills drug-selected multidrug resistant KB-V1 cells. KB-V1 MDR cells viability, CellTiter-Glo, 72 h. Potency, µM (titrated, usually from 46.1 µM), most hits filed as cytotoxic. 400,000 tested, 3.4% active. AID 1347076; note: nearly all actives have a fitted effect of over 60% in size
#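 Cytotoxicity via CellTiter-Glo luminescence after 72 h compound exposure at 37 degrees C. Cells: drug-selected KB-V1 line, DMEM phenol-red free plus 10% FBS. Compounds tested at multiple concentrations; normalized data fitted to concentration-effect curves.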
# HT1080-NT tox = kills 2HG-producing HT-1080-NT fibrosarcoma cells; Potency, µM (doses to about 46.1 µM), inactives show at the top dose activity, negative = less viability, hits mostly cytotoxic; HT-1080-NT fibrosarcoma viability, CellTiter-Glo ATP luminescence, 48 h; 360,000 tested, 1.6% active;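 note: NT is the 2HG producing partner of a matched IDH1 knockdown line; 0% = DMSO-treated cells and -100% = media-only wells without cells; nearly all actives have a fitted effect of over 55% in size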
#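 Read-out is CellTiter-Glo luminescence after 10 minutes at room temperature, following 48 hours' compound treatment of HT-1080-NT cells (750 cells/well, RPMI, 5% FBS, 37 degrees C).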
# DT40 TDP1 CPT = growth inhibition of DT40 Tdp1-/-;hTDP1 cells with camptothecin (screen for TDP1 inhibitors) | chicken DT40 Tdp1-/-;hTDP1 cells + 20 nM CPT, ATP luminescence, 48 h | Potency, µM (highest dose often 46.2 µM), for inactives: at the highest dose activity change, negative = growth inhibition, usual class: inhibitors | 420,000 tested, 12% active | AID 686979; note: nearly all actives have a fitted effect of over 55% in size
#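 Chicken DT40 Tdp1-/- cells complemented with human TDP1, 400 cells/well, exposed to compounds plus 20 nM camptothecin for at least 48 h at 37 C; viability read as ATP content by CellTiter-Glo luminescence.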
# HT1080 IDH1KD tx = HT-1080 IDH1 knockdown cell toxicity (counter line). Potency, µM (series often up to 46.1 µM), without a hit: at the highest dose activity, negative = toxicity, actives largely listed as cytotoxic. HT-1080 IDH1 knockdown viability, ATP luminescence, 48 h. 360,000 tested, 2% active;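 note: 0% = DMSO wells and -100% = cell-free medium wells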
#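 IDH1KD HT-1080 cells, 750/well, RPMI + 5% FBS; compound pinned after 2 h settling; 48 h, 37 °C; CellTiter-Glo luminescence; % activity normalised to DMSO and no-cell wells; curves fitted, classed by r2 and efficacy.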
# KB-3-1 tox = kills parental KB-3-1 adenocarcinoma cells | KB-3-1 viability, CellTiter-Glo ATP luminescence, 72 h | Potency, µM (series often up to 46.1 µM), usual class: cytotoxic | 400,000 tested, 1.4% active; note: nearly all actives have a fitted effect of over 60% in size
#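 Cells are dispensed, compounds pinned in, plates held at 37 °C for 72 h, then CellTiter-Glo is added and luminescence read after 10 minutes. Cell line: parental KB-3-1 in phenol-red-free DMEM, 10% FBS.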
# DT40 TDP1 no CPT = qHTS for Inhibitors of human tyrosyl-DNA phosphodiesterase 1 (TDP1): qHTS in cells in absence of CPT; DT40 Tdp1-/- hTDP1 cells, no CPT, ATP luminescence, 48 h; Potency, µM (doses to about 46.2 µM), for inactives: at the top dose activity change, negative = growth inhibition, hits mostly inhibitors; 420,000 tested, 15% active; AID 686978, 2013; note: nearly all actives have a fitted effect of over 55% in size
#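 A cellular qHTS used chicken DT40 cells lacking endogenous Tdp1 but carrying stably transfected human TDP1. Compounds were applied without camptothecin, and cell growth kinetics were judged by ATP-dependent luminescence after ≥48 hr.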
# * marks the source's active call; other numbers are inactive results; i = inactive; ? = inconclusive; nt = not tested or not shown; ! = a repeat was not active; [ ] = dose if it differs, or a comment. In the library only some 19% were active in any assay of this set; here they are far more common. Calls come from the whole dose curve; as a rule, active = well fitted curve in the direction sought with a large enough effect; inconclusive = small, poorly fitted or top-dose-only effect, or another doubt; inactive = no such curve, though single readings can be large; an effect the other way counts as inactive or inconclusive. Unless noted, % is set by controls: 0 for no effect and ±100 for the full control effect; potency is the fitted concentration of half-maximal effect.
SMILES,KB-V1 cytotox,HT1080-NT tox,DT40 TDP1 CPT,HT1080 IDH1KD tx,KB-3-1 tox,DT40 TDP1 no CPT
COc1ccc(C2c3ccc(O)cc3Oc3ncn(CC(C)C)c(=N)c32)cc1 (stereo not given),i,-5.2%,?,-1.1%,i,?
COc1cc2c(-c3ccc(O)cc3)nc3c(c(C)nn3-c3ccccc3)c2cc1OC,3.66µM*,-19.4%,11.6µM*,-25.9%,?,18.4µM*
COc1ccccc1NS(=O)(=O)c1cccc(NC(=O)c2nn(C)c(=O)c3ccccc23)c1,i,-19.7%,?,-5.8%,?,23.1µM*
COc1cccc(NS(=O)(=O)c2ccc3[nH]cc(C(=O)NCCc4ccccc4)c(=O)c3c2)c1,i,nt,?,nt,i,?
CCN(CC(=O)NCc1cccs1)C(=O)/C=C/c1ccc(OC)c(OC)c1,i,-1.0%,-18.6%,0.6%,i,-12.6%
Cc1ccc([N+](=O)[O-])cc1N/C=C1\CCc2ccccc2C1=O,i,-8.6%,20.6µM*,-5.0%,i,?
Cc1cccc(N2CCN(C(=O)C3CCN(S(=O)(=O)c4cccc5nsnc45)CC3)CC2C)c1 (stereo not given),?,-2.2%,23.1µM*,-4.3%,i,20.6µM*
CC(C)CC(NC(=O)CCl)c1ccccc1 (stereo not given),i,-0.3%,-27.3%,-1.1%,i,?
C(=C\c1ccccc1)/CSc1nnc(-c2ccccc2)n1Cc1ccco1,18.4µM*,7.08µM*,5.17µM*,7.08µM*,i,4.61µM*
Cc1cccc(NC(=O)CNC(=O)CSc2ncccn2)c1C,i,1.8%,10.5%,4.5%,i,5.2%
CCCCCCCCC[n+]1cccc2c3ccccc3ccc21,?,7.31µM*,0.581µM*,10.3µM*,?,0.461µM*
C=CCc1cc(Cl)ccc1OCCNCCCOC,?,-10.6%,?,4.6%,i,?
CCc1nc2ccc(C(=O)N3CCN(C(=O)c4ccco4)CC3)cn2c1N(CC)CCOC,i,17.7%,-5.0%,5.3%,i,-11.4%
Cc1ccc(C)c(C(=O)N2CCC(C3(c4ccccn4)NC(=O)N(CC4CCCO4)C3=O)CC2)c1 (stereo not given),nt,nt,7.9%,nt,nt,-8.1%
COc1cc(OC)cc(C(=O)Nc2nc(-c3nnn(-c4ccc(F)c(Cl)c4)c3C)ns2)c1,i,nt,?,nt,i,?
CCOc1ccc(CNC(=O)Cn2ccc3cc(S(=O)(=O)N4CCCC4)ccc32)cc1,i,-4.6%,-28.8%,-27.7%,i,-14.4%
Cc1ccccc1Cn1c(=O)n(CCc2ccccc2)c(=O)c2sc3ccccc3c21,i,nt,0.5%,nt,i,-3.9%
c1ccc(-c2onc(-c3ccco3)c2-c2ccc3[nH]ccc3c2)cc1,23.1µM*!,-17.1%,7.94µM*,-14.5%,?,?
CCOCCCn1c(SCC(=O)Nc2oc(C)c3c(C)n[nH]c(=O)c23)nc2ccccc2c1=O,i,-18.1%,23.1µM*,-12.2%,i,?
CN1CCc2c(sc3c2c(=O)n(-c2cccc(Cl)c2)c2nncn32)C1,i,-12.9%,?,-0.1%,i,-29.0%
COc1ccc(-c2noc(-c3ccccc3C(=O)Nc3cccc(OC)c3)n2)cc1,?,-3.2%,?,0.9%[9.24 µM],?,16.4µM*
CCN(CC)S(=O)(=O)c1cccc(NC(=O)CNc2cccc(S(=O)(=O)N3CCCC3)c2)c1,nt,-24.2%,1.03µM*,-24.7%,nt,1.16µM*
O=S1(=O)c2ccccc2N(Cc2cccc(Cl)c2)c2ccccc21,i,nt,?,nt,i,?
COc1ccc(-c2cc(C(=O)Nc3ccccc3N3CCOCC3)c3ccccc3n2)cc1OC,?,-10.0%,7.31µM*,?,?,4.61µM*
